Data from ChEMBL document CHEMBL4513216, “Probing the Open Global Health Chemical Diversity Library for Multistage-Active Starting Points for Next-Generation Antimalarials” (ACS Infect Dis, 2020).
In all, about 69,000 compounds went through this assay and about 8,600 (12%) showed an effect of 50% or more. The sample as a whole holds a higher share of strong results than the screen did.

Test system: Plasmodium berghei
Experiment: Screen against P. berghei liver stage (PbLuc), transformed with Luciferase, at 10uM
Assay type: functional, HepG2
Conditions: tested at 10 uM

Structure (SMILES)	INHIBITION
O=C(O)c1csc(NCCc2ccccc2)n1	34.2%
COC(=O)C(c1ccccc1)N(C)C(=O)c1ccnc(C)n1 (stereo not drawn)	23.7%
O=C(CNCCn1cccn1)NCC1(c2ccccc2)CC1	8.48%
N#Cc1ccc(CNC(=O)C2=NN(c3ccccc3)C(=O)CN2)cc1	-72.2%
O=C(O)c1nnn(-c2cccc(C(F)(F)F)c2)c1C1CC1	12.9%
Cc1ccc2c(c1)C(=O)NCC1(CCN(C(=O)c3csc(C)c3)CC1)O2	-28.6%
CC(=O)N1CCOC(c2c(C(=O)NC(C)(C)C)sc3ccccc23)C1 (stereo not drawn)	-84.7%
Cc1cc(C(=O)NCc2cccn2C)nn1C	9.55%
COc1cc2c(cc1C1CC(=O)NCc3nc(N(C)C)sc31)CCC2 (stereo not drawn)	27.6%
CC1CCN(Cc2c(C(C)C)[nH]c3ncccc23)CC1	8.12%
O[C@@]1(Cn2cnc(Cl)c2Cl)CCCN2CCCC[C@@H]21	40.3%
Clc1cc(CN2CCCC2Cn2cncn2)c2ncccc2c1 (stereo not drawn)	22.9%
O=C(NC1CC1)C1CCCN(c2cc(-n3cncn3)ncn2)C1 (stereo not drawn)	40.4%
CC(C)c1ncc2c(n1)CN(Cc1nc(-c3ccccn3)no1)CC2	28.8%
O=C(CN1CCCC(Cn2cncn2)C1)Nc1cccnc1 (stereo not drawn)	-43.9%
O=C(c1ccn(-c2ccc(F)cc2)n1)N1CCCC(n2ccnc2)C1 (stereo not drawn)	-17%
Cc1ccc(-n2c(O)cc(C)c(C#N)c2=O)c(C)c1	-8.66%
FC(F)Oc1ccc(CNCc2cc(Cl)c3c(c2)OCO3)cc1	24.6%
O=C(c1cccs1)N1CCC[C@]2(C[C@@H](OCc3ccncc3)CO2)C1	-41%
O=C(c1ccc[nH]1)N1CCc2ccc(S(=O)(=O)N3CCOCC3)cc2C1	6.99%
COc1ccc(CNC2CCc3ncnn3C2)cc1OCCCC#N (stereo not drawn)	28.7%
COC(=O)Cn1c(=O)[nH]c2cn(-c3cccc(C)c3)c(=O)n21	-9.39%
CC1CCC(NS(=O)(=O)CC(=O)Nc2ccccc2N2CCCC2)CC1 (stereo not drawn)	-52.2%
O=C(Cc1csc(-c2ccco2)n1)N1CCSCC1	-5.25%
Cc1c(CN2CC[C@@H](N3CCC(O)CC3)[C@H](O)C2)[nH]c2ccc(Cl)cc12	36.2%
COc1ccc(CN2CCn3cc(CNC(=O)C4CCC4)nc3C2)cc1	19.5%
CCCc1cc(=O)[nH]c(-n2nc(-c3cccs3)cc2N)n1	83.8%

Structure (SMILES)	INHIBITION
O=C(CC1CC1)N[C@@H]1CN(C(=O)c2cccs2)C[C@@H]2CCCO[C@@H]21	53.9%
CC(C)c1ocnc1C(=O)N1CCC(=O)Nc2cccnc21	4.13%
Cc1nc(N(C)C)nc(C)c1NC(=O)c1ccccc1F	64.3%
Cn1cc(CN2CCCC(CCc3ccccc3C(F)(F)F)C2)cn1 (stereo not drawn)	43%
O=C(Nc1cnccn1)[C@H]1CC[C@@H]2[C@@H](CCN2Cc2ccoc2)O1	8.52%
CN(C)C1CCN(Cc2cnc(S(C)(=O)=O)n2CC2CCCCC2)C1 (stereo not drawn)	81.6%
Cn1ccnc1CN1CCC2(CC(=O)N(c3cncnc3)C2)C1 (stereo not drawn)	33.5%
CCS(=O)(=O)N1CCc2ncnc(C)c2CC1	42.3%
COCCc1ncc(CN2C[C@@H](C(=O)O)[C@H](C(C)C)C2)cn1	50.2%
Brc1cc2c(cc1CN1CCC(N3CCCCC3)CC1)OCCO2	77.9%
Cc1ccc(CC(=O)N2CCCCC2Cn2cccn2)cn1 (stereo not drawn)	30.3%
CN(C)c1cccc(C(=O)Nc2cn(C)c(=O)n(C)c2=O)c1	31.2%
CN(C)C(=O)Cn1cc(C(=O)NCCc2cccc(Cl)c2Cl)nn1	-8.4%
CC(C)N1CCN(C(=O)Nc2cnc3c(cnn3C(C)C)c2)CC1	27.6%
Cc1n[nH]c(C)c1NC(=O)CN1CCCC1Cn1cncn1 (stereo not drawn)	30%
Nc1nnnn1NCc1ccccc1C(F)(F)F	-24.6%
CCN(CC)C(=O)C1CCC2(CCNCC2)O1 (stereo not drawn)	57.9%
CN(C(=O)c1cc(F)ccc1F)[C@@H]1CC[C@@H](O)[C@@H]1O	2.55%
O=C(NCCNc1cnccn1)N1CCCC1	19.4%
COc1ccc(CN(CC2CCCO2)c2nc3c(s2)c(C)nn3C)cc1 (stereo not drawn)	87.1%
Cc1ccc(CN2CCCC23CCN(S(=O)(=O)c2ccccc2)C3)o1 (stereo not drawn)	34.7%
CC(Cc1ccc(C(F)(F)F)cc1)C(=O)N1CCCS1(=O)=O (stereo not drawn)	-33.4%
CSCC(CCO)NC(=O)c1cccc(Cl)c1F (stereo not drawn)	36.4%
Cc1ccc(C(CNC(=O)NCc2ccccn2)N2CCOCC2)o1 (stereo not drawn)	11.783%
Cc1nn(C)c2c(NCCCn3cccn3)nc(C(C)C)nc12	62.3%
CCS(=O)(=O)c1ccc2c(c1)OCCCO2	55.9%
